USP17 inh: inhibitors of human USP17 deubiquitinase; purified USP17, Ub-rhodamine cleavage fluorescence, 3 h; A8MUK1; inhibition, % at 50 µM; actives 6.5% (n = 47,000); AID 1645855
Target sequence (A8MUK1 whole entry, looked up): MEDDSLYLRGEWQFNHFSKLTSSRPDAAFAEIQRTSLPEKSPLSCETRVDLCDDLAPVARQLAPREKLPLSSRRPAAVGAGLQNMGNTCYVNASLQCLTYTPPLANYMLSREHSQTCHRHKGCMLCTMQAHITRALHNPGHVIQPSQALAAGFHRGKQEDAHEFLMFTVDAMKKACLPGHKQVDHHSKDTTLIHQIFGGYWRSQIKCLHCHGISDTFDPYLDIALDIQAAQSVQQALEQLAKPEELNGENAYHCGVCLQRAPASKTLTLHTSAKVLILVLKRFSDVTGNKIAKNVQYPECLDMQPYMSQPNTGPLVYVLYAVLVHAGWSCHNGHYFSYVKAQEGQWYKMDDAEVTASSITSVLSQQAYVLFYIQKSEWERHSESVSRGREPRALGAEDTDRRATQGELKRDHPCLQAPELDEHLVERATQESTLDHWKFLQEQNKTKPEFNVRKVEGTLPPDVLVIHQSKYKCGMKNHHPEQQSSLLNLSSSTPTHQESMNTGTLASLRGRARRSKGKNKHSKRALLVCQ
USP28 inh: inhibitors of human USP28 deubiquitinase; purified USP28, Ub-rhodamine cleavage fluorescence, 30 min; inhibition, % at 25 µM; actives 3% (n = 47,000); AID 1645857
USP8 inh: inhibitors of human USP8 deubiquitinase; purified USP8, Ub-rhodamine cleavage fluorescence, 30 min; actives 4.2% (n = 47,000); P40818; inhibition, % at 20 µM; AID 1645853
USP30 block: human USP30 deubiquitinase inhibition. actives 5.3% (n = 47,000). Q70CQ3. inhibition, % at 25 µM. purified USP30, Ub-rhodamine cleavage fluorescence
Active calls of the source: *; nt = no result given. An excerpt weighted towards active compounds, which were near 13% of everything screened. Rule as the data show it: active = inhibition above about 30%; inactive = the rest.

SMILES | USP17 inh | USP28 inh | USP8 inh | USP30 block
O=C(Nc1ccccn1)N1C[C@@H]2c3nccn3-c3ccccc3[C@@H]2C1 | 14 | 9 | 19 | 34*
Cc1cc(C)c2c(=O)cc(C(=O)NCC(c3ccco3)N3CCCC3)oc2c1 (configuration not stated) | -4 | -10 | -1 | -12
O=c1cc(-c2cc3ccccc3oc2=O)c2ccc(O)cc2o1 | 26 | 13 | 19 | 23
Cc1nccnc1CCC1COCCN1C(=O)c1ccc2n[nH]nc2c1 (configuration not stated) | 5 | 7 | 29 | 31*
Cc1ccc(NC(=O)CCc2ccc3nc[nH]c3c2)c(C)c1 | -8 | -7 | 3 | 10
COc1ccc(NC(=O)COc2ccccc2-c2nnc(-c3ccccc3)o2)cc1 | 35* | 8 | 14 | 33*
Cc1nc(CS(=O)(=O)c2ccccc2)cc(N2CCCCC2)n1 | 2 | 1 | -1 | 1
CC1CCCN(C(=O)c2cn(-c3ccc(S(=O)(=O)N4CCCC(C)C4)cn3)cn2)C1 (configuration not stated) | 6 | 10 | 11 | 38*
COc1cccc(-c2nc(CC(=O)NCc3cccc(C(=O)O)c3)cs2)c1 | 10 | -2 | 9 | 4
O=C(CSc1nc2ccncc2[nH]1)Nc1ccc(Br)cc1F | 61* | 0 | 35* | 19
Cc1nc(NC(=O)c2ccc(F)cc2)nc2cc3c(cc12)OCO3 | 36* | 0 | 12 | -228
CCC(C(=O)Nc1ncc2c(n1)CC(c1ccc(F)cc1)CC2=O)c1ccccc1 (configuration not stated) | 20 | 32* | 19 | 34*
COc1ccc(CCN2CC(=O)N3Cc4[nH]c5ccccc5c4C[C@@H]3C2=O)cc1OC | -6 | -18 | -11 | -26
Cc1cc(C)cc(NC(=O)C2C3C=CC4(O3)C2C(=O)N(Cc2ccc3c(c2)OCO3)C4C(=O)NC2CCCCC2)c1 (configuration not stated) | -12 | -6 | 4 | -34
O=C(NCc1ccc2c(c1)OCO2)c1cn(-c2ccccc2Cl)nn1 | 0 | 3 | -8 | 0
COc1cc(S(=O)(=O)N2CCC(c3nc4c(nnn4Cc4ccc(F)cc4)c(=O)[nH]3)CC2)ccc1-n1cnnn1 | 32* | 25 | 8 | 47*
O=C(CNC1Cc2ccccc2C1)Nc1ccccc1N1CCOCC1 | 13 | 4 | 46* | -1
Cc1ccccc1NC(=O)CSC1=NC2(CCCCC2)Nc2ccccc21 | 22 | -1 | 37* | -33
Cn1nc(C(F)(F)F)c(/C=C(\C#N)c2ccc(Cl)c(Cl)c2)c1Cl | 13 | 14 | 16 | 10
COc1ccccc1C(=O)Nc1sc2c(c1-c1nc3ccccc3[nH]1)CCCC2 | 8 | -19 | 10 | -75
CC(=O)Nc1ccc(NC(=O)c2ccc(N3C(=O)N4CCc5c([nH]c6ccccc56)[C@@]4(C)C3=O)cc2)cc1 | 0 | 31* | 0 | -59
Cc1nc2nc(NCc3cccs3)[nH]n2c(=O)c1CCC(=O)N1CCCCC1 | 7 | 17 | 18 | 24
O=S(=O)(O)c1ccc(Cc2ncc(C(F)(F)F)cc2Cl)s1 | 0 | 6 | 0 | 16
CC(=O)N1CCC(c2ccn3ncc(C(=O)N4CCCC4)c3c2)CC1 | -28 | -14 | -45 | -71
Clc1ccc(Cn2c(NCc3ccccc3Cl)nc3ccccc32)cc1 | 6 | 15 | -2 | 34*
SMILES | USP17 inh | USP28 inh | USP8 inh | USP30 block
COc1ccc(C(=O)NCc2ccc3c(c2)OCO3)cc1S(=O)(=O)N1CCCc2ccccc21 | -28 | -17 | -17 | -75
O=c1c2[nH]c3ccc(F)cc3c2ncn1Cc1ccc2c(c1)OCO2 | 17 | 12 | 24 | 24
O=C1N[C@H](Cc2c[nH]c3ccccc23)C(=O)N[C@H]1Cc1c[nH]c2ccccc12 | 22 | 12 | 0 | 36*
Cc1ccc2c(c1)OCC(=O)N2Cc1nc(-c2cccc(F)c2)no1 | 13 | 26 | 18 | 35*
COc1ccc(-c2nc3sc4c(c3c(=O)[nH]2)CCCCCC4)c(OC)c1 | 31* | 7 | 6 | 34*
CC(C)[C@H]1CC[C@@]2(CO2)[C@H]2C(=O)OCC(C(=O)O)=C[C@H]12 | 73* | 71* | 1 | 64*
Cc1ccc(C(=O)Nc2ccc3c(c2)C(=O)N(C)c2ccccc2O3)cc1C | 4 | 55* | 20 | 11
Cc1ccc(-c2cn(CC(=O)NCc3cccc(F)c3)c(=O)o2)cc1 | 77* | 28 | -19 | 56*
Cc1ccc2c(c1)C(=O)c1c(O)cccc1C2=O | 1 | 3 | -17 | 11
COCCCNC(=O)c1ccc(Cn2c(=O)c3ccccc3n(CC(=O)Nc3ccc(OC)cc3OC)c2=O)cc1 | 75* | nt | 11 | nt
CC(NC(=O)c1ccccc1)c1nc2ccccc2n1CC(=O)Nc1ccc(C#N)cc1 (configuration not stated) | 7 | 0 | 78* | -1
CCc1ccc(NC(=O)CSc2nnnn2-c2cccnc2)cc1 | -5 | 31* | 14 | 12
Cc1ccc(-n2nc(C)c3c(C)cc(C(=O)NCc4cccs4)nc32)cc1 | 31* | 11 | 0 | 46*
Cc1cc(C)c2sc(NC(=O)c3ccc4ccccc4c3)nc2n1 | -155 | -48 | -22 | -443
O=C(Nc1ccc2c(c1)OCO2)c1ccccc1-n1cnnn1 | -9 | -11 | -7 | -21
O=C(NC1CCCC1)c1ccc(Cn2c(=O)c3ccccc3n(Cc3ccc(F)cc3)c2=O)cc1 | 8 | 8 | 11 | 3
Cc1cc(C)n2ncc(C(=O)NCCc3ccc(Cl)cc3)c2n1 | -5 | 30* | -32 | -12
O=c1[nH]c(=O)c2c(-c3cccc4ccccc34)ccnc2[nH]1 | 4 | -2 | -17 | 1
Cc1cc2n(n1)CC(C)(C(=O)NCc1ccccc1)N(c1ccc3c(c1)OCCO3)C2=O (configuration not stated) | -14 | -4 | 0 | -16
CS(=O)(=O)N1CCc2ccc(C(=O)Nc3ccc(F)cc3)cc21 | 33* | -8 | 3 | -27
O=C(COc1ncnc2c(Cl)cc(Cl)cc12)Nc1ccc(F)cc1F | 30 | 12 | 9 | 12
O=C1CCSc2ccccc2N1Cc1ccccc1F | 0 | 25 | 5 | 14
CCCn1c(=O)n(CC(=O)c2ccccc2F)c2c(C(N)=O)nc(-c3ccco3)nc21 | 62* | 4 | 59* | -96
COc1ccc(Cl)cc1NC(=O)c1cc(S(=O)(=O)NCCC2=CCCCC2)ccc1F | 6 | -1 | 5 | -3
O=C1CN(C(=O)COC(=O)Cc2c(Cl)cccc2Cl)c2ccccc2N1 | -2 | 17 | 8 | -5
SMILES | USP17 inh | USP28 inh | USP8 inh | USP30 block
CC(=O)NCCc1ccc(O)cc1 | 1 | -3 | 0 | 4
CCCn1c(=O)c2nscc2n(CC(=O)NCc2ccc(C)cc2)c1=O | 43* | 18 | 8 | 42*
O=C(CNc1nc(Nc2ccccc2)nc(Nc2ccccc2)n1)Nc1ccccc1F | 44* | 21 | 7 | 22
CN(C)c1ccc(NC(=O)COC(=O)C2(c3ccc(F)cc3)CCCC2)cc1 | nt | -6 | 72* | -31
CCOc1cc2[nH]c(=O)n(Cc3cccnc3)c(=O)c2cc1OCC | 17 | 7 | 22 | 33*
CCN1CCN(c2ccc(C(=O)OC)cc2NC(=O)COc2ccc(C)cc2C)CC1 | 17 | 14 | 14 | 29
